# Source: PubChem BioAssay
# Molecular target: Calmodulin-1 (Homo sapiens) (UniProt P0DP23)
# Assay: CALM1 binders on microarrays, EGTA buffer, profiling panel, biochemical, small-molecule microarray, Cy5-labelled CALM1 (AID 1111);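 also: labelled calmodulin applied in Tris saline Tween buffer holding calcium plus EGTA and DTT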
# Details: Cy5-CALM1 binding fluorescence, higher = more signal
row,SMILES,composite z-score
1,COCCCNC(=O)[C@@]1(Sc2ccc(C)cc2)CC(=O)N(C2CCCCC2)[C@@H]1c1ccc(CO)cc1I,0.99
2,[N-]=[N+]=NCc1ccccc1C[C@]1(C(=O)O)COC(c2ccc(OCCCO)cc2)=N1,0.0347
3,COC(=O)[C@@]1(Cc2ccc(OC)cc2)[C@H]2c3cc(C(=O)N(C)C)n(Cc4ccsc4Br)c3C[C@H]2CN1C(=O)c1ccccc1,1.01
4,CCCCC(=C=CC[C@@H](O)c1ccc(OCCO)cc1)C[C@@H](O)c1ccccn1,0.421
5,O=C1NC(=O)C2C1C=CC(C(O)c1cccc(O)c1)N2Nc1ccc(Cl)cc1Cl (stereo not given),0.741
6,[N-]=[N+]=NCc1ccccc1C[C@]1(C(=O)NCc2ccccc2)N=C(c2ccc(OCCCO)cc2)O[C@H]1c1ccccc1CN=[N+]=[N-],1.36
7,O=C1O[C@H](c2ccccc2)[C@H](c2ccccc2)N2[C@H]1[C@@H](C(=O)N1CCN(c3ncccn3)CC1)[C@]1(C(=O)Nc3ccccc31)[C@H]2c1ccc(O)cc1,1.28
8,COC(=O)[C@@]1(Cc2ccc(F)cc2)[C@H]2c3cc(C(=O)N4CCCC4)n(CCO)c3C[C@H]2CN1C(=O)c1ccccc1,-0.07
9,O=C1NC(=O)C2C1C=CC(C(O)c1ccc(F)cc1)N2Nc1ccccn1 (stereo not given),0.0754
10,CC[C@H](C)C(=O)O[C@H]1CC[C@]2(C)C3=C(CCC2C1(C)C)[C@]1(C)CC[C@H]([C@H](C)CCCC(C)C)[C@@]1(C)CC3 (stereo not given in full),-0.367
11,CCCC[C@H]1OB(O)C[C@H]2C1=C(COC)C[C@H]1C(=O)C=CC(=O)[C@H]12,-0.321
12,CCCCCCCCCCC(O)C1C=CC2C(=O)N(C)C(=O)C2N1N1CCCCC1 (stereo not given),-0.311
13,C=CC[C@]1(C(=O)NCCCOC)N=C(c2ccc(OCCCO)cc2)O[C@H]1c1ccccc1,0.287
14,CC1CC/C=C\[C@H]2OC34C=CCN(c5ccc(Cl)cc5)C(=O)[C@H]3N(CCCO)C(=O)[C@]4(C)C2C(=O)O1 (stereo not given in full),-0.484
15,C=C(CC1([C@@H](NP(=O)(c2ccccc2)c2ccccc2)[C@H]2C[C@@H]2CCN(C(=O)OCC)S(=O)(=O)c2ccc(C)cc2)CC1)c1ccccc1,1.88
16,COCC1=C([C@H](O)CCc2ccccc2)[C@H](CO)n2c(=O)n(-c3ccccc3)c(=O)n2C1,-0.357
17,COC(=O)c1ccc([C@H](NC(=O)c2ccccc2)[C@]2(C)C[C@H]2C2CCCCC2)cc1,1.73
18,COCCOC(=O)N1C(=O)[C@@]2(c3cc(C#CC4=CCCCC4)ccc31)[C@H](c1ccccc1OCCO)N1[C@H](c3ccccc3)[C@H](c3ccccc3)OC(=O)[C@H]1[C@@H]2C(N)=O,0.367

row,SMILES,composite z-score
1,C=CCC(OC(C)=O)[C@@H]1[C@@H](N(Cc2cc3ccccc3o2)C(=O)Cc2ccc(OC)cc2)c2cc(OCCCO)ccc2N1C(=O)Cc1ccc2ccccc2c1 (stereo not given in full),-0.197
2,COc1ccc([Si](C)(C)[C@H]2[C@H](CCO)O[C@@]3(C(=O)N(Cc4ccccc4)c4ccc(N(C=O)c5ccccc5)cc43)[C@@H]2C)cc1,1.1
3,CC(C)CNC(=O)[C@@H]1c2ccccc2C(=O)N(Cc2ccccc2Cl)[C@H]1c1ccc(CO)cc1,0.0642
4,CCCCNC(=O)c1ccc(C#C[Si](C)(C)C)c(OC(C)=O)c1,-0.262
5,COc1cc2c(cc1O)C(c1ccc(CN3CCCC3)cc1)N(Cc1cccc(OC(F)(F)F)c1)CC2 (stereo not given),-0.0262
6,C=CCOC(=O)[C@H]1[C@@H]2C(=O)O[C@@H](c3ccccc3)[C@@H](c3ccccc3)N2[C@@H](c2ccc(OCCOC(=O)[C@H]3C[C@H]4C(=O)NCC(=O)N4[C@H]3c3ccc(O)cc3)cc2)[C@]12C(=O)Nc1ccc(I)cc12,0.275
7,NC(=O)N1C(=O)C2C(C1=O)C1C=C(CCCO)C2C(c2ccc(CN3CCCC3)cc2)N1Cc1cccc(OC(F)(F)F)c1 (stereo not given),0.011
8,C=C(CCCC)C(=O)CC[C@H](OC(C)=O)c1ccccc1OCCO,-0.592
9,C=CCC(OC(C)=O)[C@@H]1[C@@H](N(Cc2cccc3ccccc23)C(=O)c2ccc(-c3ccccc3)cc2)c2cc(OCCCO)ccc2N1C(=O)c1ccc2ccccc2n1 (stereo not given in full),0.249
10,COC(=O)[C@@]1(Cc2ccccc2)[C@@H]2[C@@H](CC(=O)[C@H]2CC(=O)C(=O)N(C)C)CN1C(=O)c1ccccc1,0.518
11,COCCOC(=O)N1C(=O)[C@@]2(c3cc(C#Cc4ccc(OC)cc4)ccc31)[C@H](C(=O)Nc1nc3ccccc3s1)[C@H]1C(=O)O[C@H](c3ccccc3)[C@H](c3ccccc3)N1[C@@H]2c1ccccc1OCCO,1.5
12,CCc1cccc(NC(=O)O[C@H]2[C@H](OC(=O)Nc3ccc4c(c3)OCO4)[C@H](OC(=O)Nc3ccc4c(c3)OCO4)[C@@H](OC)O[C@@H]2CO)c1,0.949
13,C=C(COC)/C(=C/C[C@H](OC(=O)c1ccncc1)c1cccc(OCCO)c1)c1cnc2ccccc2c1,0.697
14,COCCn1c(C(=O)N2CCCC2)cc2c1C[C@H]1CN(C(=O)c3ccccc3)[C@@](Cc3ccccc3)(C(=O)OC)[C@@H]21,1.89
15,O=C1C2C=CC(C(O)C(c3ccccc3)c3ccccc3)N(Nc3ccccc3)C2C(=O)N1c1ccccc1 (stereo not given),0.809
16,Cc1ccc(S(=O)(=O)N2[C@@H](c3ccccc3)C(C(=O)O)=CC[C@H]2c2ccc(C#N)cc2)cc1,0.302
17,C=CCC(OC(C)=O)[C@@H]1[C@@H](N(Cc2cc3ccccc3o2)C(=O)c2ccc(-c3ccccc3)cc2)c2cc(OCCCO)ccc2N1C(=O)c1ccc2ccccc2n1 (stereo not given in full),-0.12
